In PubChem BioAssay AID1159580 (chemical genetic matrix, 2015):
Several values for one entry are separate records, joined by “and”; a condition that tells them apart may be missing. Equal entries are not always repeated. In all, about 5,500 compounds went through this assay and about 2,000 (36%) were called active. About 18% were inconclusive and are not listed. Rule as the data show it: active = normalized growth mostly below about 0.91 (no sharp cut-off); inconclusive = no clear call, values can overlap the other calls; inactive = mostly above about 0.92. The list shows a part of the results.

Assay: chemical genetic growth profiling, strain panel (AID 1159580);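 also: tested at 20 µM; growth read once vehicle control cultures reached saturation at 30 °C; 1 = growth at the plate median or of vehicle wells; lower values mean less growth of the strain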
Details: growth OD

Measured: normalized growth

CC(C[N+](C)(C)C)OC(N)=O (centres undefined)
inactive: S. cerevisiae deletion strains, locus YJR066W, strain TOR1, hits give low values 0.993 | S. cerevisiae deletion strains, locus YKL009W, strain mrt4, hits give low values 0.934 | S. cerevisiae deletion strains, locus YKL068W, hits give low values 0.991 | S. cerevisiae deletion strains, locus YKL085W, strain MDH1 (second series), hits give low values 0.996 | S. cerevisiae deletion strains, locus YKL085W, strain MDH1, hits give low values 0.996 | S. cerevisiae deletion strains, locus YKL160W, strain elf1, hits give low values 1.01 | S. cerevisiae deletion strains, locus YKL190W, strain CNB1, hits give low values 1 | S. cerevisiae deletion strains, locus YKR001C, strain vps1, hits give low values 0.96 | S. cerevisiae deletion strains, locus YKR026C, strain gcn3, hits give low values 1.02 | S. cerevisiae deletion strains, locus YKR091W, strain srl3, hits give low values 1.02 | S. cerevisiae deletion strains, locus YLL001W, strain dnm1, hits give low values 1.03 | S. cerevisiae deletion strains, locus YLL026W, hits give low values 1.01 | S. cerevisiae deletion strains, locus YLL041C, strain sdh2, hits give low values 1.04 | S. cerevisiae deletion strains, locus YLR027C, strain aat2, hits give low values 1.03 | S. cerevisiae deletion strains, locus YLR039C, strain RIC1, hits give low values 0.952 | S. cerevisiae deletion strains, locus YLR058C, strain SHM2, hits give low values 0.991 | S. cerevisiae deletion strains, locus YLR102C, strain apc9, hits give low values 0.983 | S. cerevisiae deletion strains, locus YLR113W, strain HOG1, hits give low values 0.957 | S. cerevisiae deletion strains, locus YLR221C, strain rsa3, hits give low values 1.04 | S. cerevisiae deletion strains, locus YLR258W, strain gsy2, hits give low values 1.04 | S. cerevisiae deletion strains, locus YLR262C, strain YPT6 (second series), hits give low values 1.02 | S. cerevisiae deletion strains, locus YLR262C, strain YPT6, hits give low values 0.939 | S. cerevisiae deletion strains, locus YLR268W, strain sec22, hits give low values 0.973 | S. cerevisiae deletion strains, locus YLR320W, strain mms22, hits give low values 1.03 | S. cerevisiae deletion strains, locus YLR330W, strain CHS5, hits give low values 0.994 | S. cerevisiae deletion strains, locus YLR342W, strain FKS1 (second series), hits give low values 1.06 | S. cerevisiae deletion strains, locus YLR342W, strain FKS1, hits give low values 1.02 | S. cerevisiae deletion strains, locus YLR357W, strain rsc2, hits give low values 1.02 | S. cerevisiae deletion strains, locus YLR370C, strain arc18, hits give low values 1.03 | S. cerevisiae deletion strains, locus YLR371W, strain rom2, hits give low values 0.976 | S. cerevisiae deletion strains, locus YLR384C, strain iki3, hits give low values 1.03 | S. cerevisiae deletion strains, locus YLR418C, strain cdc73, hits give low values 0.953 | S. cerevisiae deletion strains, locus YML016C, strain PPZ1, hits give low values 0.995 | S. cerevisiae deletion strains, locus YML032C, strain rad52, hits give low values 0.983 | S. cerevisiae deletion strains, locus YML120C, strain ndi1, hits give low values 1.03 | S. cerevisiae deletion strains, locus YML124C, strain tub3, hits give low values 0.986 | S. cerevisiae deletion strains, locus YMR058W, strain fet3, hits give low values 1.03 | S. cerevisiae deletion strains, locus YMR078C, strain ctf18, hits give low values 0.97 | S. cerevisiae deletion strains, locus YMR125W, strain sto1, hits give low values 1.05 | S. cerevisiae deletion strains, locus YMR129W, hits give low values 1.03 | S. cerevisiae deletion strains, locus YMR205C, strain PFK2, hits give low values 0.998 | S. cerevisiae deletion strains, locus YMR223W, strain ubp8, hits give low values 0.987 | S. cerevisiae deletion strains, locus YMR231W, strain pep5, hits give low values 1.02 | S. cerevisiae deletion strains, locus YMR307W, strain GAS1, hits give low values 1.09 | S. cerevisiae deletion strains, locus YNL067W, strain RPL9B, hits give low values 0.98 | S. cerevisiae deletion strains, locus YNL071W, strain lat1, hits give low values 1.01 | S. cerevisiae deletion strains, locus YNL128W, strain TEP1, hits give low values 0.975 and 0.99 | S. cerevisiae deletion strains, locus YNL153C, strain GIM3, hits give low values 0.995 | S. cerevisiae deletion strains, locus YNL175C, strain NOP13, hits give low values 0.997 | S. cerevisiae deletion strains, locus YNL183C, strain NPR1, hits give low values 0.96 | S. cerevisiae deletion strains, locus YNL197C, strain WHI3, hits give low values 1 | S. cerevisiae deletion strains, locus YNL209W, strain ssb2, hits give low values 1.03 | S. cerevisiae deletion strains, locus YNL224C, strain SQS1, hits give low values 0.995 | S. cerevisiae deletion strains, locus YNL233W, strain BNI4, hits give low values 0.999 | S. cerevisiae deletion strains, locus YNL248C, strain rpa49, hits give low values 1.01 | S. cerevisiae deletion strains, locus YNL250W, strain rad50, hits give low values 1 | S. cerevisiae deletion strains, locus YNL271C, strain bni1, hits give low values 0.973 | S. cerevisiae deletion strains, locus YNL298W, strain CLA4, hits give low values 0.976 | S. cerevisiae deletion strains, locus YNL307C, strain MCK1, hits give low values 0.97 | S. cerevisiae deletion strains, locus YNL322C, strain KRE1 (second series), hits give low values 1.01 | S. cerevisiae deletion strains, locus YNL322C, strain KRE1, hits give low values 0.992 | S. cerevisiae deletion strains, locus YNR049C, strain mso1, hits give low values 1.01 | S. cerevisiae deletion strains, locus YNR052C, strain pop2, hits give low values 0.982 | S. cerevisiae deletion strains, locus YOL006C, strain TOP1, hits give low values 1.02 | S. cerevisiae deletion strains, locus YOL012C, strain htz1 0.744 | S. cerevisiae deletion strains, locus YOL147C, strain pex11, hits give low values 0.987 | S. cerevisiae deletion strains, locus YOR001W, strain rrp6, hits give low values 1.03 | S. cerevisiae deletion strains, locus YOR061W, strain CKA2, hits give low values 0.99 | S. cerevisiae deletion strains, locus YOR069W, strain VPS5, hits give low values 0.987 | S. cerevisiae deletion strains, locus YOR070C, strain gyp1, hits give low values 1.03 | S. cerevisiae deletion strains, locus YOR080W, strain dia2, hits give low values 1.04 | S. cerevisiae deletion strains, locus YOR083W, strain WHI5 (second series), hits give low values 0.996 | S. cerevisiae deletion strains, locus YOR083W, strain WHI5, hits give low values 0.976 | S. cerevisiae deletion strains, locus YOR106W, strain vam3, hits give low values 1.05 | S. cerevisiae deletion strains, locus YOR136W, strain idh2, hits give low values 0.968 | S. cerevisiae deletion strains, locus YOR144C, strain elg1, hits give low values 0.985 | S. cerevisiae deletion strains, locus YOR184W, strain ser1, hits give low values 0.976 | S. cerevisiae deletion strains, locus YOR231W, strain MKK1, hits give low values 0.979 | S. cerevisiae deletion strains, locus YOR265W, strain rbl2, hits give low values 1.02 | S. cerevisiae deletion strains, locus YOR270C, strain vph1, hits give low values 1.05 | S. cerevisiae deletion strains, locus YOR290C, strain snf2, hits give low values 1.02 | S. cerevisiae deletion strains, locus YOR316C, strain cot1, hits give low values 0.977 | S. cerevisiae deletion strains, locus YPL051W, strain arl3, hits give low values 1.02 | S. cerevisiae deletion strains, locus YPL055C, strain LGE1, hits give low values 0.998 | S. cerevisiae deletion strains, locus YPL078C, strain atp4, hits give low values 1.02 | S. cerevisiae deletion strains, locus YPL106C, strain sse1, hits give low values 1.06 | S. cerevisiae deletion strains, locus YPL240C, strain hsp82, hits give low values 1.02 | S. cerevisiae deletion strains, locus YPL256C, strain CLN2, hits give low values 0.976 | S. cerevisiae deletion strains, locus YPR119W, strain clb2, hits give low values 0.985 | S. cerevisiae deletion strains, locus YPR141C, strain kar3, hits give low values 0.986 | S. cerevisiae deletion strains, locus YPR163C, strain tif3, hits give low values 0.979 | S. cerevisiae deletion strains, locus YPR167C, strain met16, hits give low values 0.98 | S. cerevisiae deletion strains, strain wtn01, hits give low values 1 | S. cerevisiae strains, strain wild type, hits give low values 0.994
